# Experimental data taken from PubChem BioAssay (NCI).
# Compounds without any hit were thinned out: in the full panel of roughly 83,000, 20% have a hit.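 Each cell line was grown in a 96-well plate and treated with one concentration of compound for 48 hours. Values below 10 were considered active.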 Unmarked numbers belong to inactive results. Active and inactive are the calls of the source.
# How the values were obtained:
# Assay in all cases: NCI-60 one-dose screen, 48 h (100 = growth as untreated, 0 = no growth, -100 = all killed)
# Details in all cases: 10 µM unless noted
# [1] = test system: HCT-15 colon
# [2] = test system: HT29 colon
# [3] = test system: SNB-75 CNS
# [4] = test system: SNB-19 CNS
# [5] = test system: U251 CNS
# [6] = test system: PC-3 prostate
# [7] = test system: SK-MEL-5 melanoma
# [8] = test system: LOX IMVI melanoma
# [9] = test system: SK-MEL-28 melanoma
# [10] = test system: UACC-62 melanoma
Structure (SMILES),growth [1],growth [2],growth [3],growth [4],growth [5],growth [6],growth [7],growth [8],growth [9],growth [10]
COc1ccc(-c2nc(Nc3ccc(-c4nc5ccccc5[nH]4)cc3)nc(N3CCOCC3)n2)cc1,-62.2% (active),-23.1% (active),-19.2% (active),17.5%,6.38% (active),2.31% (active),-90.7% (active),-75.6% (active),-34% (active),
O=C1Nc2ccccc2/C1=C/c1cn(CCCn2c3ccccc3c(=O)c3ccccc32)c2ccccc12,82.3%,91.8%,69.7%,98.2%,93.3%,62.5%,74.7%,86%,107%,
NCCn1cc(-c2nc(-c3c[nH]c4ncccc34)cs2)c2cc(Br)ccc21,27.1%,31%,72.7%,79.3%,67.9%,59.9%,85.1%,82.6%,99.4%,
Cc1ccc2oc(=O)cc(-c3sc(N4CCCCC4)nc3-c3ccccc3)c2c1,96.9%,99.9%,78.1%,95.3%,101%,88.1%,91.3%,91.2%,103%,
CCC(c1ccc(OC)cc1)C(CC)c1ccc(O)c(CN2CCCCC2)c1 (stereo unspecified),33.6%,24.7%,94.5%,90.6%,72.8%,54.3%,30.6%,75.9%,41.6%,
COc1cc2ncnc(Nc3ccc(Oc4ccnc(C)c4)c(C)c3)c2cc1NC(=O)CC1CCSS1 (stereo unspecified),-72.4% (active),-80.7% (active),-3.3% (active),-32.2% (active),-13.4% (active),-50.3% (active),-89.1% (active),-87.8% (active),-66% (active),
OCC(CO)(CCl)CCl,109%,96.6%,96.8%,98.7%,84.8%,80.2%,104%,98.2%,103%,
COc1cc(/C=C/c2cc(/C=C/c3ccc(O)c(OC)c3)n(-c3ccccc3)c(=O)n2)ccc1O,80.8%,-13% (active),56.9%,76.2%,56.1%,70.4%,,61%,78.8%,69.9%
C[C@@H](C(=O)O)c1ccc2c3cc(Cl)ccc3n(Cc3cc(=O)oc4ccc(Cl)cc34)c2c1,99.1%,96.9%,90.8%,101%,101%,98.3%,98.4%,96.4%,99.9%,
COc1cc2c(cc1-c1c(C)noc1C)ncc1nc(C3CCC(F)(F)CC3)n([C@@H](C)COC(F)F)c12,13.4%,18.7%,23.4%,53.4%,50.5%,36.7%,,11%,47.3%,20.2%
COc1ccc(-c2n[nH]nc2-c2cc3ccccc3s2)cc1O,20%,29.9%,35.5%,27.6%,15.8%,16%,,20.6%,38.4%,33.7%
COc1cc(/C=C/c2cc(/C=C/c3ccc(O)c(OC)c3)n(-c3ccc(Cl)cc3)c(=O)n2)ccc1O,85.4%,-5.09% (active),69.7%,91%,75.5%,77.3%,,61.6%,81.6%,80.6%
CCN(CC)c1ccc(/C=C/c2cc(C)c3ccccc3n2)cc1,29.8%,8.05% (active),42.7%,59.7%,43%,65%,,52.2%,55.1%,38.4%
COC(=O)CNc1nc(N(C)O)nc(N(C)O)n1,30.4%,41.7%,96.4%,47.6%,36.5%,37.9%,,33.4%,42%,42.9%
Cn1nc(-c2ccccc2)c2c(-c3ccccc3)onc2c1=O,38.3%,1.6% (active),20.9%,34.3%,25.2%,32.4%,,53.4%,74.5%,38.1%
Cn1c2c(Cl)c(Cl)ccc2c2c(C#N)c[nH]c(=O)c21,99%,99.5%,91.9%,97.3%,101%,74.3%,,91.9%,114%,93.4%
CCCCN1CCCCn2c1nc1c2c(=O)n(C)c(=O)n1C,108%,102%,94.1%,104%,95%,108%,,99%,117%,101%
COc1ccc(NC(=S)N/N=C/c2ccccc2SSCCC(=O)OC[C@H]2O[C@H](O)[C@H](O)[C@@H](O)[C@@H]2O)cc1,71.8%,102%,86.3%,72.2%,59.5%,59.9%,71.7%,59.6%,85.3%,
COc1cc2c(cc1-c1c(C)noc1C)ncc1nc(C3CC3)n([C@H](C)COC(F)F)c12,23.9%,17.3%,34.3%,60.1%,52.8%,39.1%,,15.5%,63.5%,25.5%
COc1ccc(-n2c(/C=C/c3ccc(O)c(OC)c3)cc(/C=C/c3ccc(O)c(OC)c3)nc2=O)cc1,59%,-59.1% (active),54.5%,69.9%,32.4%,53.7%,,13%,58.5%,68.1%
CC(C)C[C@@H](NC(=O)[C@@H](Cc1ccccc1)NC(=O)c1cnccn1)B1O[C@H]2[C@H](O)[C@@H](C(=O)NCCCC[C@@H]3NC(=O)[C@@H](Cc4ccccc4)NC(=O)[C@H](CC(=O)O)NC(=O)CNC(=O)[C@H](CCCN=C(N)N)NC3=O)O[C@@H](CN)[C@H]2O1,-54% (active),-73.4% (active),-65.4% (active),-10.1% (active),-58.6% (active),-34.3% (active),,-86.1% (active),-30.1% (active),-36.7% (active)
O=C1c2cc3c(cc2-c2c1c1ccc(Cl)cc1c(=O)n2C[C@H](O)[C@@H](O)[C@H](O)CO)OCO3,0.364% (active),-14.4% (active),-1.89% (active),7.77% (active),-26.9% (active),12.7%,,-18.5% (active),-18.8% (active),-86.9% (active)
Cc1nn2c(-c3nc4cc(Cl)c(Cl)cc4[nH]3)c(-c3ccc(F)cc3)nc2s1,76.8%,20%,-43.7% (active),25.7%,,24.6%,31.9%,19.5%,22.9%,15.9%
CCCCCCCCNc1cccc2c1C(=O)c1ccccc1C2=O,107%,89.7%,98.3%,96.4%,110%,104%,,105%,114%,96%
Clc1cc(Cl)cc(Nc2ccc3c(OCCCN4CCOCC4)cccc3n2)c1,-46.4% (active),-64.5% (active),54.9%,31.7%,29.1%,42%,,-85.4% (active),65.6%,14.7%
O=C(Nc1ccc(/C=C2\SC(=O)N(Cc3ccc(OC(F)(F)F)cc3)C2=O)cc1)c1ccc(Cl)c([N+](=O)[O-])c1,72.5%,11.3%,85.5%,36.8%,-18.8% (active),9.15% (active),,73.1%,95.5%,94.4%
COc1cc(NC(C)CN(CC(C)C)C(C)C)c2ncccc2c1 (stereo unspecified),101%,97.5%,80.4%,116%,100%,80.5%,,94.7%,122%,106%
Cc1ccc(N(CC(=O)Nc2ccc(S(=O)(=O)N3CCC(N4CCCC4)CC3)cc2)S(=O)(=O)c2ccc(Cl)cc2)cc1,-47.8% (active),-16.9% (active),62.7%,40.6%,-2.58% (active),12%,-97.6% (active),-88.5% (active),-68.3% (active),
Oc1cccc2ccc(N/N=C/c3cc(CN4CCCCC4)c(O)c4ncccc34)nc12,20.6%,14.7%,27.4%,19.9%,-1.42% (active),5.8% (active),,-58.4% (active),23%,8.94% (active)
